From PubChem BioAssay AID504411 (The Scripps Research Institute Molecular Screening Center, 2011)
The whole screen tested about 340,000 compounds, of which about 200 (0.059%) were called active. What follows is part of a selection rich in actives, with near analogues and random picks from the rest. A number with no mark means an inactive call. Rule as the data show it: active = inhibition above about 34%; inactive = the rest.

Each compound was assayed against Diacylglycerol lipase-beta (Homo sapiens) (UniProt Q8NCG7) (assay: DAGLB lipase inhibitors, primary screen, biochemical, fluorescence, HTS (AID 504411;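 also: 0% = enzyme with vehicle and 100% = wells lacking enzyme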)). Conditions: HEK293T DAGLB membrane lysate, EnzChek fluorogenic substrate; at 5.17 µM; active compounds read high.
Chain of Diacylglycerol lipase-beta (Homo sapiens) (Q8NCG7 whole entry, looked up): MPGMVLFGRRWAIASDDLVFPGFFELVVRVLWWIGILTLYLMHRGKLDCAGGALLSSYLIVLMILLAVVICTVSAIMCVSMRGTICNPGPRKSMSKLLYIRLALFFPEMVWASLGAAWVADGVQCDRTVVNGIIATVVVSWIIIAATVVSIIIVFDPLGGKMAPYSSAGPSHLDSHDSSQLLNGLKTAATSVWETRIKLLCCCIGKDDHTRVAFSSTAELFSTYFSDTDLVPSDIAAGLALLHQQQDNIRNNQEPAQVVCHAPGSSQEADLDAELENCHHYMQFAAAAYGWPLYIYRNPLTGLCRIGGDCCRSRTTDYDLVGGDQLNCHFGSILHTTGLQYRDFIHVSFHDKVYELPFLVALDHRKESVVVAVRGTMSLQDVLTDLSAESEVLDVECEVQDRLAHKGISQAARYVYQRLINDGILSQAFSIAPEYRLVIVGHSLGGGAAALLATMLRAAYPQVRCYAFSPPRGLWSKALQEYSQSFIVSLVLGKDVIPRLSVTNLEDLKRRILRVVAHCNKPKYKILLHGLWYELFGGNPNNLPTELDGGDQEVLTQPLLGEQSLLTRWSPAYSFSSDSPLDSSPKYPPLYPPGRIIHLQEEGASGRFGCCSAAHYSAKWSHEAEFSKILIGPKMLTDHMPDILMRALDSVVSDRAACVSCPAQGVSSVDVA

| Compound | inhibition |
| --- | --- |
| O=C1N(c2ccc(Cl)cc2)C(c2ccc(Cl)cc2)N2CCCN12 (configuration not stated) | -1.46% |
| Cc1oc2cc(Br)c(O)c(Br)c2c1C(=O)c1ccccc1 | -1.78% |
| CCOC(=O)C1CSC(CC(=O)Nc2ccc(OCC)cc2)C(=O)N1 (configuration not stated) | 0.21% |
| O=c1oc2ccc(C#CC3(O)CCCCC3)cc2cc1-n1cc(-c2ccsc2)nn1 | 0.49% |
| COc1cccc(/C=C2\SC(=S)N(CCCC(=O)N3CCOCC3)C2=O)c1 | -4.26% |
| O=C(CCNC(=O)c1ccc([N+](=O)[O-])cc1)NC1CCCCC1 | 0.66% |
| CCOCCn1[nH]c2ccccc2c1=O | -1.38% |
| CCCN(CCC)S(=O)(=O)c1ccc(C(=O)N2CC3CCC(CC3)C2)cc1 | -8.08% |
| COc1cccc(NC(=S)NC(=O)c2c(Cl)c(C)nn2C)c1 | -24.9% |
| COc1ccccc1NS(=O)(=O)N(C)C | -1.14% |
| CC1CCN(S(=O)(=O)c2ccc3ncn(CC(=O)N(C)C4CCCCC4)c(=O)c3c2)CC1 | -3.62% |
| COc1cc(/C=C/C(=O)N2CCc3ccccc3C2)cc(OC)c1OC | -1.38% |
| Cc1cc(=O)n2nc(N3CCCC(C(=O)NCc4cccc(Cl)c4)C3)sc2n1 (configuration not stated) | -0.02% |
| COc1ccc(C(=O)c2c(C)oc3cc([N+](=O)[O-])c(O)c([N+](=O)[O-])c23)cc1 | 21.1% |
| CCOc1ncccc1C(=O)NNC(=O)c1cccc(S(=O)(=O)Nc2ccccc2OC)c1 | 1.16% |
| CCCC(O)(c1ccccc1)C(c1ccccc1)c1ccccn1 (configuration not stated) | -1.16% |
| CC(OC(=O)c1cc2ccccc2o1)C(=O)Nc1ccc(N2CCOCC2)cc1 (configuration not stated) | -1.16% |
| CCC(=O)Nc1ccc(S(=O)(=O)NCC2CCCO2)cc1 (configuration not stated) | 0.13% |
| C=CCC(NCCCO)c1cccc(OC)c1OC (configuration not stated) | -0.64% |
| COc1ccc(C(=O)CN2C(=O)NC3(CCc4ccccc43)C2=O)c(OC)c1 (configuration not stated) | -2.52% |
| COC(=O)c1ccccc1NS(=O)(=O)c1ccc2[nH]c(=O)[nH]c2c1 | -1.28% |

| Compound | inhibition |
| --- | --- |
| Cc1nc(NC(=O)c2ccc3c(c2)OCCO3)ccc1Br | -9.56% |
| C=CCOc1nc2c(c(=O)n(C)c(=O)n2C)n1Cc1ccc(Cl)cc1Cl | -0.75% |
| O=C(/C=C/c1ccc(Cl)cc1)NCCCn1ccnc1 | -2.05% |
| O=C(O)c1ccc(/C=N/NC(=S)NCc2ccccc2)cc1 | 3.11% |
| COc1ccc(C(=O)OCC(=O)Nc2cc(C)on2)cc1F | 1.42% |
| CCC1C=C(c2ccccc2)C=CN=C1N(CC)CC (configuration not stated) | -3.08% |
| COc1ccc(-c2cc(C(F)(F)F)nc(S(C)(=O)=O)n2)cc1OC | -5.4% |
| CCOc1ccc(-n2cnc3c(=O)[nH]c(N)nc32)cc1 | 0.5% |
| O=C1COc2ccc(C(=O)COC(=O)c3ccccc3Cl)cc2N1 | -2.51% |
| Cc1ccc(S(=O)(=O)/N=C2\C=C(NS(=O)(=O)c3ccc(C)cc3)C(=O)c3ccccc32)cc1 | 38.9% (active) |
| CCOC(=O)C1CCN(C(=O)C2(NC(=O)Nc3cccc(F)c3)CCCCC2)CC1 | 1.05% |
| CCCNC(=O)CCn1cc(-c2ccc(OC)cc2)nc1CCN | -2.88% |
| CC(=O)Nc1ccc(C(=O)Nc2cccc(S(=O)(=O)NC3=NCCC3)c2)cc1 | -2.22% |
| CC(=O)c1ccc(S(=O)(=O)N2CCC(Oc3ccc(-n4cnnn4)cc3)CC2)cc1 | -1.2% |
| Cc1cccc2[nH]c(CN(C)C(=O)C3CCC(=O)N(CCc4ccccc4)C3)nc12 (configuration not stated) | 1.57% |
| COc1ccc(NC(=O)C[C@H]2C(=O)N(CCc3ccccc3)C[C@@H]2C)cc1 | -3.33% |
| CCOC(=O)C1=NN(c2ccc(Cl)cc2)/C(=C/C2=NCCc3cc(OC)c(OC)cc32)S1 | 3.17% |
| CCCCOc1ccc(NC(=O)[C@@H]2CCCN2C(=O)C2CCN(S(=O)(=O)c3ccc(C)cc3)CC2)cc1 | -4.14% |
| COCCCNC(=O)[C@H]1N2C(=O)c3ccccc3C2SC1(C)C (some centres not stated) | -1.33% |
| O=C(COC(=O)c1ccc(O)cc1O)NC(=O)c1ccccc1 | 1.38% |
| CCOC(=O)C1CN(S(=O)(=O)c2ccc(F)cc2)C1 | -3.17% |

| Compound | inhibition |
| --- | --- |
| Cc1cccc(Nc2nc3c(S(=O)(=O)c4ccccc4)nnn3c3ccccc23)c1C | 0.26% |
| O=C(c1ccc(=O)[nH]c1)N(Cc1ccco1)C1(C(=O)NC2CCCCC2)CCCCC1 | -1.49% |
| CSCCC(=O)N1CCCC(CNC(=O)c2ccccc2Cl)C1 (configuration not stated) | -3.33% |
| CC(=O)c1nn(-c2cccc(C(F)(F)F)c2)c(=O)[nH]c1=O | -0.12% |
| OC(c1ccccc1)c1nccn1Cc1ccccc1 (configuration not stated) | 0.02% |
| COc1ccc(S(=O)(=O)Nc2ccccc2C(=O)N2CCCC2)cc1C | 0.86% |
| COC(=O)CC1=NN(c2nc(C)cc(C)n2)C(=O)C1 | -2.2% |
| CC(=O)N1CCc2ccc(N)cc21 | -0.55% |
| CCOc1nnc(C)c2c(C)n(-c3cccc(Cl)c3)nc12 | -5.36% |
| CCCNC(=O)CN(Cc1ccccc1F)S(=O)(=O)c1ccc(C)cc1 | 1.71% |
| CC1Cc2ccccc2N1C(=O)c1cc2sccc2n1Cc1ccccc1 (configuration not stated) | -8.28% |
| CC(=O)Nc1ccc(NS(=O)(=O)c2cc(C)sc2C)cc1 | 2.41% |
| CCN(CC(=O)NCc1cccs1)C(=O)c1cccc(S(=O)(=O)Nc2ccccc2OC)c1 | 0.52% |
| CN(C(=O)CN1C(=O)CCSc2ccc(S(=O)(=O)N3CCCC3)cc21)c1ccccc1 | 3.08% |
| CCN(CC(=O)NCCCN1CCOCC1)S(=O)(=O)c1cc(Cl)ccc1Cl | 3.54% |
| N#CC(Cc1cc2ccccc2n1S(=O)(=O)c1ccccc1)OCc1ccccc1 (configuration not stated) | -8.05% |
| CCOC(=O)CN(C(=O)COc1nc(-c2ccccc2)cc(C)c1C#N)c1ccc(F)cc1 | -4.62% |
| COc1cc(CCC(=O)N2CCN(c3ccccc3Cl)CC2)cc(OC)c1OC | -2.89% |
| COc1ccc(C(=O)NCc2ccc(C)cc2)cc1S(=O)(=O)N1CCCC1 | -0.31% |
| O=C(CCCN=C1NS(=O)(=O)c2ccccc21)OCC(=O)c1ccc(F)c(F)c1 | 1.93% |
